Laboratory results from PubChem BioAssay (Tox21).
Records with an inconclusive call do not appear. A call without a number means that no potency is given here. Active and inactive are the calls of the source. The call rests on the fitted dose curve.

The compounds below were run against Acetylcholinesterase (Homo sapiens) (UniProt P22303) (assay: Acetylcholinesterase (AChE) small molecule antagonists: fluorescence cell-based qHTS assay (AID 1347398; further: nearly all actives have a fitted effect of over 50% in size)). Conditions: SH-SY5Y cells; Potency: AChE activity; series mostly up to 115 µM.
Acetylcholinesterase (Homo sapiens), sequence (P22303 whole entry, looked up): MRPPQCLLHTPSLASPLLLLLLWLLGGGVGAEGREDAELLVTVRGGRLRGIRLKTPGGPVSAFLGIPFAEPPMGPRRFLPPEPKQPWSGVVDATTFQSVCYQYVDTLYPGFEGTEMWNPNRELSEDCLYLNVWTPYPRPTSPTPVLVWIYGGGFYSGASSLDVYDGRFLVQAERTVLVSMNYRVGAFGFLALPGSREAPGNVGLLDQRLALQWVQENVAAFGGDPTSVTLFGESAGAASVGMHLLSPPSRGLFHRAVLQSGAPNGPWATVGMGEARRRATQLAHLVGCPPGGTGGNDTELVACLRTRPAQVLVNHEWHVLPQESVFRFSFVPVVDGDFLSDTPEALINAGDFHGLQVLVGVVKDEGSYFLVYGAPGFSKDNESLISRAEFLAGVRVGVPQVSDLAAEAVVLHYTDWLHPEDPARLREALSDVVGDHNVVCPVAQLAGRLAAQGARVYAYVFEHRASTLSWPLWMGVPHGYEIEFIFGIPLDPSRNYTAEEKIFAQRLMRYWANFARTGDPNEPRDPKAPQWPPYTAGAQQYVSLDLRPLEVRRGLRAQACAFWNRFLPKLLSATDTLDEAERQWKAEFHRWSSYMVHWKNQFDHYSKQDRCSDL
Excerpt: National Center for Advancing Translational Sciences [NCATS]
Division of Preclinical Innovation [DPI]
U.S. Environmental Protection Agency [EPA]
National Institutes of Environmental Health Sciences [NIEHS]
National Toxicology Program [NTP]
U.S. Food and Drug Administration [FDA]
Acetylcholinesterase (AChE) is the primary cholinesterase in the body that hydrolyzes a key neurotransmitter, acetylcholine. Inhibition of AChE activity can lead to neurotoxicity. Known inhibitors of AChE include organophosphorous pesticides (OP), chemical warfare agents, drugs, and various phytochemicals.
A homogenous cell-based assay using Amplitetrade mark Fluorimetric Acetylcholinesterase Assay Kit *Green Fluorescence* (AAT Bioquest, Sunnyvale, CA) was used to evaluate the chemicals in the Tox21 10K library that inhibit AChE activity. The assay uses Thiolite Green to quantify the thiocholine produced from the hydrolysis of acetylthiocholine by AChE from the SH-SY5Y cells. AChE can hydrolyze acetylthiocholine to create thiocholine. Thiolite Green is fluorescent when reacting with thiocholine. It has spectral properties similar to those of fluorescein. The fluorescence intensity of Thiolite Green is used to measure AChE activity. Its signal can be easily read by a fluorescence microplate reader at Ex/Em = 490/520 nm.
Tox21 Assay Protocol Summary:
For cell-based AChE assay, 2,000 SH-SY5Y cells in 4 uL/well were dispensed into black, clear-bottom 1536-well plates using a Multidrop Combi (Thermo Scientific) dispenser. The assay plates were incubated overnight at 37 C to allow cells to attach to the wells, followed by the transfer of 23 nL compound or DMSO (vehicle control) by a Pintool station (Wako Automation, CA). The plates were incubated for 30 min at 37 C and 5% CO2, followed by the addition of 4 uL of detection cocktail solution (ThioliteGreen, acetylthiocholine) into each well using Flying Reagent Dispenser (Beckman Coulter, CA) and then following 40 min incubation at room temperature. Fluorescent intensity (Ex/Em = 490/520 nm) was measured using an Envision plate reader (PerkinElmer, MA).

Row | SMILES | Potency
1 | [Cl][Sn]([Cl])([Cl])[Cl] | inactive
2 | O=C1OC(=O)C2C1C1(Cl)C(Cl)=C(Cl)C2(Cl)C1(Cl)Cl (stereo not given) | inactive
3 | CC(C(O)c1ccccc1)N(C)C/C=C/c1ccccc1 (stereo not given) | inactive
4 | COC(=O)C(c1ccccc1)C1CCCCN1 (stereo not given) | inactive
5 | C=CC1CC=CCC1 (stereo not given) | inactive
6 | C(CCOCC1CO1)COCC1CO1 (stereo not given) | inactive
7 | CC(CCc1ccccc1)NC(C)C(O)c1ccc(O)cc1 (stereo not given) | inactive
8 | c1cc[c]([Hg][c]2ccccc2)cc1 | inactive
9 | Clc1cccc(N2CCNCC2)c1 | inactive
10 | CC(=O)Nc1cc([As](=O)(O)O)ccc1O | inactive
11 | O=[N+]([O-])c1cccc2cccnc12 | inactive
12 | CCC(Cl)[N+](=O)[O-] (stereo not given) | inactive
13 | c1cc2c(c(N3CCNCC3)c1)OCCO2 | inactive
14 | Nc1cc2c3c(c1)C(c1ccccc1)=N[C@@H](NC(=O)c1cccnc1)C(=O)N3CC2 | inactive
15 | O=C(Cc1ccccc1)OCc1ccccc1 | inactive
16 | N#CCBr | inactive
17 | CCC(=O)c1ccccc1 | inactive
18 | O=c1oc2ccccc2c(O)c1C1CCCc2ccccc21 (stereo not given) | inactive
19 | CC1CCC(=O)O1 (stereo not given) | inactive
20 | CN1CCC(O)(c2ccc(F)cc2)C(C(=O)c2ccc(F)cc2)C1 (stereo not given) | inactive

Row | SMILES | Potency
21 | OC(c1ccc(F)cc1)(c1cncnc1)c1ccccc1Cl (stereo not given) | inactive
22 | CN1C(=S)CN=C(c2ccccc2)c2cc(Cl)ccc21 | inactive
23 | CS(=O)(=O)c1cc(C(F)(F)F)ccc1C(=O)c1cnoc1C1CC1 | inactive
24 | CCCCN(CCCCO)N=O | inactive
25 | CC(N)=S | inactive
26 | O=P(O)(Oc1ccccc1)Oc1ccccc1 | inactive
27 | CNC(=O)Oc1ccccc1C1OCCO1 | inactive
28 | CC(C)NCC(O)c1ccc(N)c(C#N)c1 (stereo not given) | inactive
29 | N#CCCC#N | inactive
30 | Nc1ccccc1Cl | inactive
31 | CC(C)(C)NCC(O)c1cc(Cl)c(N)c(Cl)c1 (stereo not given) | inactive
32 | Oc1c(Cl)cccc1Cl | inactive
33 | COC(=O)C1=CCCN(C)C1 | inactive
34 | CCC(C)n1c(=O)[nH]c(C)c(Br)c1=O (stereo not given) | inactive
35 | COC(C)(C)C | inactive
36 | CN1CCN(C(=O)O[C@H]2c3nccnc3C(=O)N2c2ccc(Cl)cn2)CC1 | inactive
37 | CC1=NNC(=O)N(/N=C/c2cccnc2)C1 | inactive
38 | COc1cccc2c1cc([N+](=O)[O-])c1c(C(=O)O)cc3c(c12)OCO3 | inactive
39 | CC(C(=O)c1ccccc1)N(C)C (stereo not given) | inactive
40 | ClC(Br)Br | inactive
